PRMT1 FP inh: inhibitors of human PRMT1. recombinant PRMT1, activity-based probe fluorescence polarization. inhibition, % at 2.79 µM. 370,000 compounds, 1.3% hits. AID 652257;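 active means inhibition above about 21% made by adding two undisclosed values, limit read from the data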
rCAG RNA binder: r(CAG) repeat RNA binding | inhibition, % at 3 µM | 370,000 compounds, 1.3% hits | TO-PRO-1 dye displacement fluorescence;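 active means inhibition above the plate cutoff, the mean of all test compounds on that plate plus 3 SD, cut at about 35% in these data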;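 further: 0% = DMSO alone and 100% = 100 µM mitoxantrone as full dye displacement; higher means more dye released from RNA so lower well fluorescence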
UHRF1 binding: blocks human UHRF1 binding to methylated DNA. UHRF1 binding to methylated oligo, TR-FRET. inhibition, % at 4.4 µM. 370,000 compounds, 0.75% hits. AID 687016; in the data active means inhibition above about 21%;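 further: UHRF1 SRA domain binding a hemimethylated CpG hairpin DNA probe; 0% = median of test compound wells and 100% = reference inhibitor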
LEDGF integ inh: blocks HIV-1 LEDGF/p75-dependent DNA integration | inhibition, % at 3.7 µM | TR-FRET IN-LEDGF/p75 DNA integration, Eu/Cy5 | 370,000 compounds, 0.64% hits;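 active means inhibition above the screen-wide mean plus 3 SD, cut at about 13% in these data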;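 further: signal is the Cy5 over europium emission ratio at 671 and 618 nm; 0% = plate median of compound wells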
MBD2 inh: inhibitors of human MBD2 binding to methylated oligonucleotide; TR-FRET; inhibition, % at 4.4 µM; 370,000 compounds, 0.31% hits; in the data active means inhibition above about 13%
Target sequence (Q9UBB5 whole entry, looked up): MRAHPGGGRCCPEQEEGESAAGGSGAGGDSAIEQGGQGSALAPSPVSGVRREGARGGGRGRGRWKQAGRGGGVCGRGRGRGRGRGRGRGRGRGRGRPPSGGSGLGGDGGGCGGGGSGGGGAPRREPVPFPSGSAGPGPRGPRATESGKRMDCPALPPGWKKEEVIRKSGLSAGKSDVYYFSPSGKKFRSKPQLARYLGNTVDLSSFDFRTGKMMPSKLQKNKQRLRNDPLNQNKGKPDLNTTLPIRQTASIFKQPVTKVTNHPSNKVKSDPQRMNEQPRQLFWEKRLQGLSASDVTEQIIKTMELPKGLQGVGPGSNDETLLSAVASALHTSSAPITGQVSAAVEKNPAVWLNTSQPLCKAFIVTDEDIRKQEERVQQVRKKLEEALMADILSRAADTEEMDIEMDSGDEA
ABHD5-PLIN5 inh: ABHD5-PLIN5 protein interaction inhibition; Split G. princeps luciferase complementation, luminescence, 4 h; inhibition, % at 4 µM; Q00G26+Q8WTS1; 360,000 compounds, 0.78% hits;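 active means inhibition above the mean inhibition across every tested compound plus 3 SD, cut at about 22% in these data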;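 further: 0% = DMSO only wells and the 100% control is not disclosed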
rCAG binder conf: r(CAG) RNA repeat binding, confirmation. TO-PRO-1 dye displacement fluorescence. 4,300 compounds, 70% hits. shares compounds with rCAG RNA binder. inhibition, % at 3 µM;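 active means inhibition above a per-plate cutoff, the mean inhibition of sample wells plus 3 SD, cut at about 35% in these data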;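 further: loss of TO-PRO-1 fluorescence as compound displaces dye from 1x1 AA loop RNA; 0% = DMSO only wells and 100% = 100 µM mitoxantrone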
DNA CAG counter: disrupts DNA CAG TO-PRO-1 complex, flagging rCAG hits; d(CAG) DNA oligo TO-PRO-1 dye displacement, fluorescence; AID 652068; 4,300 compounds, 94% hits; inhibition, % at 3 µM; shares compounds with rCAG RNA binder;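 active means inhibition above its plate's cutoff, the mean test-well inhibition plus 3 SD, cut at about 4.8% in these data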;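 further: 0% = DNA dye mix with DMSO and 100% = 100 µM mitoxantrone; hits displace the dye from DNA and so lower well fluorescence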
DNA CAG DR: disrupts DNA CAG TO-PRO-1 complex in dose response; shares compounds with rCAG RNA binder; DNA CAG/GTC duplex TO-PRO-1 dye displacement fluorescence; IC50, µM; 250 compounds, 20% hits; in the data active means IC50 below about 10 µM
The depositor's hits bear a star. Shown are actives, neighbours in structure and some others; about 4.1% of the full set was active somewhere.

For O=C(N/N=C\C=C\c1ccc2c(c1)OCO2)c1ccc(F)cc1 the results were PRMT1 FP inh 2, rCAG RNA binder 0, UHRF1 binding 0, LEDGF integ inh -4, MBD2 inh -2 and ABHD5-PLIN5 inh -1.
CCn1c(SCC(=O)c2ccc3ccccc3c2)nnc1-c1ccco1 was read as PRMT1 FP inh 5, rCAG RNA binder 8, UHRF1 binding -2, LEDGF integ inh 6, MBD2 inh -3 and ABHD5-PLIN5 inh 12.
For NS(=O)(=O)c1ccc2nc(NC(=O)Nc3ccc(F)cc3)sc2c1 the results were PRMT1 FP inh 1, rCAG RNA binder 57*, UHRF1 binding 1, LEDGF integ inh -1, MBD2 inh 6, ABHD5-PLIN5 inh -2, rCAG binder conf 30 and DNA CAG counter 24*.
N#CC1=C(S)N(c2ccccc2)C(c2ccc(-c3cc(Cl)ccc3Cl)o2)NC1=O (configuration not stated) was read as PRMT1 FP inh 0, rCAG RNA binder 59*, UHRF1 binding -2, LEDGF integ inh -2, MBD2 inh 4, ABHD5-PLIN5 inh -5, rCAG binder conf 55*, DNA CAG counter 18* and DNA CAG DR 5.5*.
For Cc1cc(OCc2cn(CC(=O)c3ccc(O)cc3)nn2)ccc1[N+](=O)[O-] the results were PRMT1 FP inh 0, rCAG RNA binder 6, UHRF1 binding 14, LEDGF integ inh -3, MBD2 inh 2 and ABHD5-PLIN5 inh -5.
For CCOc1cc(/C=N/NC(=O)c2ccc(-c3csc(Nc4ccc(C)cc4)n3)cc2)ccc1OCC(=O)O the results were PRMT1 FP inh -3, rCAG RNA binder 8, UHRF1 binding 0, LEDGF integ inh 2, MBD2 inh -4 and ABHD5-PLIN5 inh 0.
For COC(=O)CCCn1cc(CN(C)C2CN(Cc3cn(CCCC(=O)OC)nn3)S(=O)(=O)C2)nn1 (configuration not stated) the results were PRMT1 FP inh -2, rCAG RNA binder 3, UHRF1 binding 14, LEDGF integ inh -4, MBD2 inh 6 and ABHD5-PLIN5 inh -2.
`CCC(C)(C)n1nnnc1C(c1cc2cc(OC)ccc2[nH]c1=O)N1CCc2ccccc21` (configuration not stated) gave PRMT1 FP inh 6, rCAG RNA binder 9, UHRF1 binding 6, LEDGF integ inh 10, MBD2 inh 5 and ABHD5-PLIN5 inh -2.
CC1=NN(c2ccc(C)cc2)C(=O)/C1=C/c1ccc(-c2cc([N+](=O)[O-])ccc2O)o1 was read as PRMT1 FP inh 4, rCAG RNA binder 56*, UHRF1 binding 10, LEDGF integ inh 6, MBD2 inh 2, ABHD5-PLIN5 inh -7, rCAG binder conf 64* and DNA CAG counter 34*.
For CC1(C(=O)NS(=O)(=O)c2cccc(Cl)c2)CCN1C(=O)CCc1ccc(Cl)cc1Cl (configuration not stated) the results were PRMT1 FP inh 3, rCAG RNA binder 54*, UHRF1 binding 2, LEDGF integ inh -6, MBD2 inh 0, ABHD5-PLIN5 inh 8, rCAG binder conf 52* and DNA CAG counter 16*.
For CC(C)CN(c1ccccc1)S(=O)(=O)c1nnc(NC(=O)c2ccco2)s1 the results were PRMT1 FP inh 0, rCAG RNA binder 48*, UHRF1 binding -2, LEDGF integ inh 3, MBD2 inh 0, ABHD5-PLIN5 inh 5, rCAG binder conf 48* and DNA CAG counter 16*.
`COC(=O)c1cccc(Cn2ccc3ccc(-c4ccc5ccn(Cc6cccc(C(=O)OC)c6)c5c4)cc32)c1` gave PRMT1 FP inh -5, rCAG RNA binder 22, UHRF1 binding -3, LEDGF integ inh 6 and MBD2 inh -9.
For O=C(c1ccc(NC(=O)C(c2ccccc2)c2ccccc2)cc1)c1ccc(C(=O)O)c(C(=O)O)c1 the results were PRMT1 FP inh 4, rCAG RNA binder 42*, UHRF1 binding 2, LEDGF integ inh 1, MBD2 inh 7, ABHD5-PLIN5 inh -5, rCAG binder conf 18 and DNA CAG counter 3.
For CC(C)C[C@H]1COc2cc(Br)ccc2S(=O)(=O)N1Cc1ccc(F)cc1F the results were PRMT1 FP inh -4, rCAG RNA binder 3, UHRF1 binding 10, LEDGF integ inh 1 and MBD2 inh 0.
For Cc1c(CCC(=O)O)c(=O)oc2cc(OCc3ccccc3Br)ccc12 the results were PRMT1 FP inh 11, rCAG RNA binder 56*, UHRF1 binding 1, LEDGF integ inh -3, MBD2 inh 6, ABHD5-PLIN5 inh -3, rCAG binder conf 43* and DNA CAG counter 8.8*.
Screening CN(C)c1ccc(N(C)C)c(C(O)(c2ccccc2)c2ccccc2)c1 returned PRMT1 FP inh -5, rCAG RNA binder 0, UHRF1 binding -3, LEDGF integ inh 1 and MBD2 inh -2.
CCN=c1scc(C)n1/N=C/c1cc(Br)c(O)c(Br)c1 was read as PRMT1 FP inh -5, rCAG RNA binder 36*, UHRF1 binding -2, LEDGF integ inh -5, MBD2 inh -4, ABHD5-PLIN5 inh 3, rCAG binder conf 42* and DNA CAG counter 18*.
For Cc1cc(C(=O)OCC(=O)NC2CCCCC2C)c2ccccc2n1 (configuration not stated) the results were PRMT1 FP inh 1, rCAG RNA binder 0, UHRF1 binding 3, LEDGF integ inh -1, MBD2 inh -1 and ABHD5-PLIN5 inh -2.
For CCn1nc(NS(=O)(=O)c2ccc(NC(C)=O)cc2)c2cc3ccccc3nc21 the results were PRMT1 FP inh 0, rCAG RNA binder 3, UHRF1 binding -3, LEDGF integ inh -4, MBD2 inh -4 and ABHD5-PLIN5 inh 0.
For COCCn1c(SCc2cc(C(C)=O)ccc2OC)nc2cc(Cl)ccc2c1=O the results were PRMT1 FP inh 0, rCAG RNA binder 42*, UHRF1 binding 3, LEDGF integ inh 0, MBD2 inh 1, ABHD5-PLIN5 inh -3, rCAG binder conf 4 and DNA CAG counter 4.
For COc1ccc(OC)c(C(=O)c2c(C)oc3cc([N+](=O)[O-])c(O)c([N+](=O)[O-])c23)c1 the results were PRMT1 FP inh -2, rCAG RNA binder 35*, UHRF1 binding -7, LEDGF integ inh -2, MBD2 inh -17, ABHD5-PLIN5 inh 4, rCAG binder conf 21 and DNA CAG counter 4.

Source: PubChem BioAssay (The Scripps Research Institute Molecular Screening Center)
